The values below come from ChEMBL document CHEMBL1961873, “Compounds: GSK PKIS; Assays: Nanosyn kinase panel” (2012).

The target in experiment [1] is T1, Ephrin type-B receptor 2 (Homo sapiens) (UniProt P29323).
T1 sequence (whole entry): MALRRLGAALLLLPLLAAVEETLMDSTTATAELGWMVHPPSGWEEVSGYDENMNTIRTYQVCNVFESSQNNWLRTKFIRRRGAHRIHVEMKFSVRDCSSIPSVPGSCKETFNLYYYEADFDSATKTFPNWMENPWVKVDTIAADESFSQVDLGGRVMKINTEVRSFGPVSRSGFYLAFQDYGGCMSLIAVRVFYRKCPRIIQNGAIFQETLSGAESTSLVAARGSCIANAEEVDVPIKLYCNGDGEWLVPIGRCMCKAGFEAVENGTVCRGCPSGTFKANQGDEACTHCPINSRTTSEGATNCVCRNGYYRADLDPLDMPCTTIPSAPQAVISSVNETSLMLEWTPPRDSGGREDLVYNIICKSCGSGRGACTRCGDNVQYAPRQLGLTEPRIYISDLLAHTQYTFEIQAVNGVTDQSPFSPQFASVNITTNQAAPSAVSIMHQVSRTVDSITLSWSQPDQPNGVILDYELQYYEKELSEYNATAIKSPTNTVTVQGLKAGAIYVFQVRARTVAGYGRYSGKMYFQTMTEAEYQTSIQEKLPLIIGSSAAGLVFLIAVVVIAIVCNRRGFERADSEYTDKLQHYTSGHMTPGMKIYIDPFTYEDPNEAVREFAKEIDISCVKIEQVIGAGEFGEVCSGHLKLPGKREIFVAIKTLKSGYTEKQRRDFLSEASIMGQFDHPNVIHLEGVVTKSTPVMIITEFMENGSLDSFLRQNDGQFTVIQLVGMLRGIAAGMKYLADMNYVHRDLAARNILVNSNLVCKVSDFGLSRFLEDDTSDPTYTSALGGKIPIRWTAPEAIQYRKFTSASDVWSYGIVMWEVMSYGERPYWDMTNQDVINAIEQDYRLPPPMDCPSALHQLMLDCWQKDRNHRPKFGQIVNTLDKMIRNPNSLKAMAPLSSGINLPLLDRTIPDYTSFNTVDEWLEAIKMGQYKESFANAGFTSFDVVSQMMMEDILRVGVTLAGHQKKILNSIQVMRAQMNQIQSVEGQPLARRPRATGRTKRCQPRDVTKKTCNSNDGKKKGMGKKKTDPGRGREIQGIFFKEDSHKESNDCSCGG
The following applies: at 1 µM.

Experiment [2] has as its target T2, Ephrin type-B receptor 3 (Homo sapiens) (UniProt P54753).
T2 sequence (whole entry): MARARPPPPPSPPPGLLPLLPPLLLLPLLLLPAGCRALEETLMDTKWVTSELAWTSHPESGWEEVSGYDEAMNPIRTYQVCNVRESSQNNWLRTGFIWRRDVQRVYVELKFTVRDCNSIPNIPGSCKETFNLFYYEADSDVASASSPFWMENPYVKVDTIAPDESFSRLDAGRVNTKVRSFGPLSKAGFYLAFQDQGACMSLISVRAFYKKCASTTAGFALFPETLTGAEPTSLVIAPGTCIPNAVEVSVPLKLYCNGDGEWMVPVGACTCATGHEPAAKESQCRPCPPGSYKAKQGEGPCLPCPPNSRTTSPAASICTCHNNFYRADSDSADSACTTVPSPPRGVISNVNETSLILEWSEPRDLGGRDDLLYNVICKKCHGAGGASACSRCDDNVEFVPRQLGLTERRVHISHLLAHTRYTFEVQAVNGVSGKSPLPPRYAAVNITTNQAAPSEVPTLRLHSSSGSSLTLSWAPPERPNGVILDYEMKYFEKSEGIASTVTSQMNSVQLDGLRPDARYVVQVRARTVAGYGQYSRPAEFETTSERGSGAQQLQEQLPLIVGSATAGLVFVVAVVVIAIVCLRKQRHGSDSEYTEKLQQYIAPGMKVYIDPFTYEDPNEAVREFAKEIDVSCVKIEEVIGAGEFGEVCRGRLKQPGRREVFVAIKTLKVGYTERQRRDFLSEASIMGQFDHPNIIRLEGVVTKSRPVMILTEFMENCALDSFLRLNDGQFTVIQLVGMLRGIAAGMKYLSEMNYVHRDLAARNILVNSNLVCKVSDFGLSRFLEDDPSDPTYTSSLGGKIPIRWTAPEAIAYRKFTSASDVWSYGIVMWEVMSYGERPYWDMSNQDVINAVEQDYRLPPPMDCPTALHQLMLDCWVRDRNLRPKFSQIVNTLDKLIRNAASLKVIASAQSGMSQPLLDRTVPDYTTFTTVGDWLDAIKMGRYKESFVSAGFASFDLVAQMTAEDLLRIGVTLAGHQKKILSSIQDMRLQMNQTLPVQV
The conditions noted are these: at 0.1 µM.

The target in experiment [3] is T2, Ephrin type-B receptor 3 (Homo sapiens). The conditions noted are these: at 1 µM.
Experiment [4] concerns the target T3, Ephrin type-B receptor 4 (Homo sapiens) (UniProt P54760).
T3 sequence (whole entry): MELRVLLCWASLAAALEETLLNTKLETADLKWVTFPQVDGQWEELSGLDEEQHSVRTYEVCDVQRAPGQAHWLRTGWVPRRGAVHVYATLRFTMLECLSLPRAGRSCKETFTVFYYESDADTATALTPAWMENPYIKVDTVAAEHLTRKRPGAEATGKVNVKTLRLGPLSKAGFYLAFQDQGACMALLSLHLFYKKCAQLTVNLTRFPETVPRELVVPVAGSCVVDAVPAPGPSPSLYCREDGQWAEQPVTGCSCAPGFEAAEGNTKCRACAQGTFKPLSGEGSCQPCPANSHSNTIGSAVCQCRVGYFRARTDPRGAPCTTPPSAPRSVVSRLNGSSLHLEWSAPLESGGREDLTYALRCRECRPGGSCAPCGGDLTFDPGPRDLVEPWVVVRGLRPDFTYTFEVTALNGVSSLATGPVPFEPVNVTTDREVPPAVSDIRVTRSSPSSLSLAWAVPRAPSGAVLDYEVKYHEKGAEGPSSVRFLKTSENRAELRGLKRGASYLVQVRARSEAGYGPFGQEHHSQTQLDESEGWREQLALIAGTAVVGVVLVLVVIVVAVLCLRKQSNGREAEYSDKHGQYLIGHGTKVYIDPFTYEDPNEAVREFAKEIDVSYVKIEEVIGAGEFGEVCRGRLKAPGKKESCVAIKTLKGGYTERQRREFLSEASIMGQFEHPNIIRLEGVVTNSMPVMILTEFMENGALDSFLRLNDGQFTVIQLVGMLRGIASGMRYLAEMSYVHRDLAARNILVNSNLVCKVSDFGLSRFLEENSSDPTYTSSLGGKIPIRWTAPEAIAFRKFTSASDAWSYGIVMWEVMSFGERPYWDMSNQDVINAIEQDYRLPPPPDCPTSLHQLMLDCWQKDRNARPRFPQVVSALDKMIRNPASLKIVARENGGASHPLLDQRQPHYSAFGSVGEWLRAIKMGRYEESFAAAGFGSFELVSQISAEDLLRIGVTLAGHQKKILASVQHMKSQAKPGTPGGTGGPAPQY
The following applies: at 0.1 µM.

Experiment [5] has as its target T3, Ephrin type-B receptor 4 (Homo sapiens). The conditions noted are these: at 1 µM.
In experiment [6] the target is Receptor tyrosine-protein kinase erbB-2 (Homo sapiens) (UniProt P04626). The following applies: at 0.1 µM.
Experiment [7] has the same target. The conditions noted are these: at 1 µM.
Experiment [8] deals with Receptor tyrosine-protein kinase erbB-4 (Homo sapiens) (UniProt Q15303). The following applies: at 0.1 µM.
For experiment [9] the target is unchanged. The following applies: at 1 µM.
The target in experiment [10] is Tyrosine-protein kinase Fer (Homo sapiens) (UniProt P16591). The conditions noted are these: at 0.1 µM.
Experiment [11] has the same target. The following applies: at 1 µM.
Experiment [12] has as its target Tyrosine-protein kinase Fes/Fps (Homo sapiens) (UniProt P07332). The following applies: at 0.1 µM.
Experiment [13] has the same target. The conditions noted are these: at 1 µM.
The target in experiment [14] is Fibroblast growth factor receptor 1 (Homo sapiens) (UniProt P11362). The conditions noted are these: at 0.1 µM.
For experiment [15] the target is unchanged. The following applies: at 1 µM.
For experiment [16], the target named is Fibroblast growth factor receptor 2 (Homo sapiens) (UniProt P21802). The following applies: at 0.1 µM.
Experiment [17] has the same target. The conditions noted are these: at 1 µM.
Experiment [18] concerns the target Fibroblast growth factor receptor 3 (Homo sapiens) (UniProt P22607). The following applies: at 0.1 µM.
Experiment [19] shares this target. The following applies: at 1 µM.
Experiment [20] concerns the target Fibroblast growth factor receptor 4 (Homo sapiens) (UniProt P22455). The following applies: at 0.1 µM.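 Note: values are mean percent inhibition of FGFR4.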

Chain of Fibroblast growth factor receptor 4 (Homo sapiens) (P22455 22-802 limits assumed): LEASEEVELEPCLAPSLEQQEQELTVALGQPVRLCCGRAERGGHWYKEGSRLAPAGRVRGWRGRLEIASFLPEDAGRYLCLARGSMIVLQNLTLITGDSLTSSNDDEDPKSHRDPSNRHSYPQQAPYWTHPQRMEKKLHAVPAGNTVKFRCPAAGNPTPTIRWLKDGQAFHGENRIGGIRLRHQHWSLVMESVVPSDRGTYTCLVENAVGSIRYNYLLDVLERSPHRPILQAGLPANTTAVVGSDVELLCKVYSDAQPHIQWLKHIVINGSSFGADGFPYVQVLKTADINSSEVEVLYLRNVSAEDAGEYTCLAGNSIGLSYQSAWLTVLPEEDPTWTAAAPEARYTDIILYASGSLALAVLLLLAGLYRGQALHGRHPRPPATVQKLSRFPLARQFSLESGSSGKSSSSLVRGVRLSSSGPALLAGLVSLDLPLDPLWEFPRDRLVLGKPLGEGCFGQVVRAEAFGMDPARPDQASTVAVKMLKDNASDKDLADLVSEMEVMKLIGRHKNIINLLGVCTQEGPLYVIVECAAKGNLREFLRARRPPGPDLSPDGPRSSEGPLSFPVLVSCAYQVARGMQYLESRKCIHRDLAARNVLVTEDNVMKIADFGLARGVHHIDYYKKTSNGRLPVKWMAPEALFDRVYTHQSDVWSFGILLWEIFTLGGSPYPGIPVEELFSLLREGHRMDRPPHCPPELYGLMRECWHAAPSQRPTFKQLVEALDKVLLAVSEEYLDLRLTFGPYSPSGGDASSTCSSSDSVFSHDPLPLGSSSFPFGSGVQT
Chain of Fibroblast growth factor receptor 3 (Homo sapiens) (P22607 23-806 limits assumed): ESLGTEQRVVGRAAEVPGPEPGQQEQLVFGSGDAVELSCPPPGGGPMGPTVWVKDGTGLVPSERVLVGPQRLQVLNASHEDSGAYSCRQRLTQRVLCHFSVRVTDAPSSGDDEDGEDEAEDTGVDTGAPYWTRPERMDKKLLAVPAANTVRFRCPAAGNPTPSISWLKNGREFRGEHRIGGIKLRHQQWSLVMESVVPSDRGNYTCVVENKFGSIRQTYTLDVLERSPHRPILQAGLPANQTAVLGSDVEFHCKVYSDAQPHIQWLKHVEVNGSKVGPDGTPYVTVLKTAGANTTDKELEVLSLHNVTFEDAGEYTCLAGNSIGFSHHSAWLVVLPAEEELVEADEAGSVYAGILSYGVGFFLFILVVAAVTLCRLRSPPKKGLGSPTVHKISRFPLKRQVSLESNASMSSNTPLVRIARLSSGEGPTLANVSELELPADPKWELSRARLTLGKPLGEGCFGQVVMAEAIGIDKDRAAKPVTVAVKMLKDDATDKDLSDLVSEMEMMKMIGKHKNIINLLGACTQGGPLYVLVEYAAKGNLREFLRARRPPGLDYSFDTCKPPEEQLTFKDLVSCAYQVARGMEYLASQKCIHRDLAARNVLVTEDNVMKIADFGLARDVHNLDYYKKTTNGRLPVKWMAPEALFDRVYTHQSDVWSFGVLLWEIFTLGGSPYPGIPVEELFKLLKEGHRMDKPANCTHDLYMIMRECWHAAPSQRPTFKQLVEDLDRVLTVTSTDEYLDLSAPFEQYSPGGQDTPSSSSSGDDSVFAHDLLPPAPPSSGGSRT
Chain of Tyrosine-protein kinase Fer (Homo sapiens) (P16591 whole entry, looked up): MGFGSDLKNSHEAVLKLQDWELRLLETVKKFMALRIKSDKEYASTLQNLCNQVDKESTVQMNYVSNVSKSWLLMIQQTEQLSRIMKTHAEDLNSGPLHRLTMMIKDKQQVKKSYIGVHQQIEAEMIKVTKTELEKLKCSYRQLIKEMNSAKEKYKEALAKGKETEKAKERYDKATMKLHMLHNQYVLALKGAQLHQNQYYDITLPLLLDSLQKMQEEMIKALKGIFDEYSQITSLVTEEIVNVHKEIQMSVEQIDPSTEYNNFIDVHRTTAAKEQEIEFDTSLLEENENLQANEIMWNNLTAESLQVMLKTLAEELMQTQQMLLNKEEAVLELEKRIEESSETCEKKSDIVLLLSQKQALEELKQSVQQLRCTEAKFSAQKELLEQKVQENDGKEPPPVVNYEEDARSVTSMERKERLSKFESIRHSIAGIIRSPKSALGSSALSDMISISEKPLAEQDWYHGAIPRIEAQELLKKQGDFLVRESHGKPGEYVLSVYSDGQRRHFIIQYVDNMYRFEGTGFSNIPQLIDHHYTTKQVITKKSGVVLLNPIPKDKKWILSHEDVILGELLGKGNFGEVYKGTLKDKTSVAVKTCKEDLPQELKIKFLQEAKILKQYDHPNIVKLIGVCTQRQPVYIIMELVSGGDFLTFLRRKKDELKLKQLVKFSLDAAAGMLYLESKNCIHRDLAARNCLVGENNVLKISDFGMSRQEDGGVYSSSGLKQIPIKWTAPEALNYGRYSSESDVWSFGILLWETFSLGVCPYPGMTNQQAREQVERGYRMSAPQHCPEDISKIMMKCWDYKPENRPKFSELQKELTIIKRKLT
Chain of Receptor tyrosine-protein kinase erbB-2 (Homo sapiens) (P04626 whole entry): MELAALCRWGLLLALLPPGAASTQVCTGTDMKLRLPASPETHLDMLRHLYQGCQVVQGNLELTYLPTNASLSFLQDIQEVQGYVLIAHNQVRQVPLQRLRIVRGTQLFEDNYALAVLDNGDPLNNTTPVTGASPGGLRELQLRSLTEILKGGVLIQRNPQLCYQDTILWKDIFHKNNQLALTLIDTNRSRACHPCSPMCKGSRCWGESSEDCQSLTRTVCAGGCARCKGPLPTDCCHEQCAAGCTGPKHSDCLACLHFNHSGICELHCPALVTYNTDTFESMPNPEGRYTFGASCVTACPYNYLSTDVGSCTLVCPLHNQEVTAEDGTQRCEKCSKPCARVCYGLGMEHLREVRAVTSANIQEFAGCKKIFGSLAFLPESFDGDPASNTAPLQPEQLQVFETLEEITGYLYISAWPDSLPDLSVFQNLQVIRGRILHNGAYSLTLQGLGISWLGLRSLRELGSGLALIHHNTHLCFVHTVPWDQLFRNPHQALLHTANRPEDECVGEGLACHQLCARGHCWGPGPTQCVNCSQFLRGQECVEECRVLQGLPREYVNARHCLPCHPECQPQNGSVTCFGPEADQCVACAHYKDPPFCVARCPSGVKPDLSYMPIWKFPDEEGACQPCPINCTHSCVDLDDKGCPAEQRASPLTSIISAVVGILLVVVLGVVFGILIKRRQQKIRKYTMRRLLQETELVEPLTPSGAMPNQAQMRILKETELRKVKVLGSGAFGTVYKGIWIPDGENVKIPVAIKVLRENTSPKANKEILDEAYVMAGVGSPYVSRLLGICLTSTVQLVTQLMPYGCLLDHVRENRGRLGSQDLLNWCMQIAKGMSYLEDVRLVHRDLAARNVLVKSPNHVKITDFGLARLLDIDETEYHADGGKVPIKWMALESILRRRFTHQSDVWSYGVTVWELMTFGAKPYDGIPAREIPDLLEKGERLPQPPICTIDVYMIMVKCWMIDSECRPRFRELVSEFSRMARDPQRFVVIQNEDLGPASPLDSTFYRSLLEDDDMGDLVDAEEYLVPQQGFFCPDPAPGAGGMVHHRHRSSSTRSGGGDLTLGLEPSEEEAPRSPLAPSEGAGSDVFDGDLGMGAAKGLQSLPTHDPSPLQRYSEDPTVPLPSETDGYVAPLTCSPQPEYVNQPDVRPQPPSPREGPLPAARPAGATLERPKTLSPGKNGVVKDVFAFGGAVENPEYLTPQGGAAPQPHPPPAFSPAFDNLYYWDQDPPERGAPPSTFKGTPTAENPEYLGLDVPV
Chain of Fibroblast growth factor receptor 1 (Homo sapiens) (P11362 22-822 limits assumed): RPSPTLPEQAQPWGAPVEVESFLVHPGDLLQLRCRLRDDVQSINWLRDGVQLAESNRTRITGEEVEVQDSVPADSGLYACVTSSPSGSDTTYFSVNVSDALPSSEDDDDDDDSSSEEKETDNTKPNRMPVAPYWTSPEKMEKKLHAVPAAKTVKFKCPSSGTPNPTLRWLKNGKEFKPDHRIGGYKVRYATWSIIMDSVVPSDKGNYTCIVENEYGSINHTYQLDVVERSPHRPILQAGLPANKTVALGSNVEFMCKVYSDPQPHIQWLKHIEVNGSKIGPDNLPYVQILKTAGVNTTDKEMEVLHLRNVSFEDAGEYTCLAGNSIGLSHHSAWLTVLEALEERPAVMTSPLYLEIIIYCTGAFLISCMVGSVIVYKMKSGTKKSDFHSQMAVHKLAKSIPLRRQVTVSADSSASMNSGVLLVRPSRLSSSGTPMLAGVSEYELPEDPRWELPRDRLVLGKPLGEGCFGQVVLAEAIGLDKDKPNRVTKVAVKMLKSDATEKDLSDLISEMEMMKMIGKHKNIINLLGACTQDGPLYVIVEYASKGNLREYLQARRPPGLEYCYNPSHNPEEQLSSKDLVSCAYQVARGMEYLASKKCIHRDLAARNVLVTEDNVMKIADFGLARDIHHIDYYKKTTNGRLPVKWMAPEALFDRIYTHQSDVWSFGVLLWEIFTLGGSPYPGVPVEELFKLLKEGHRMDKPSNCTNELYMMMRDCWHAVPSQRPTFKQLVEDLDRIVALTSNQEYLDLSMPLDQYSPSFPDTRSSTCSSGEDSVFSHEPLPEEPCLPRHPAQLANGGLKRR

With `CS(=O)(=O)CCNCc1coc(-c2ccc3ncnc(Nc4ccc(OCc5ccccc5)cc4)c3c2)c1`, the inhibition in experiment [1] is 7.45%; in [2], 3.83%; in experiment [3], 4.34%; in experiment [4], 2.88%; in experiment [5], 4.04%; in experiment [6], 6.1%. Further, the inhibition in experiment [7] was 59%; in [8], 55.3%; in experiment [9], 94.1%; in [10] it was -0.6%; in experiment [11], 1.36%; in experiment [12], 2.79%. The inhibition in experiment [13] was determined as 3.78%; in experiment [14], 3.21%; in [15], 2.53%; in experiment [16] it was 3.27%; in experiment [17], 4.29%; in experiment [18] it was 5.11%. Besides, the values for the inhibition in experiment [19] and in experiment [20] were 3.99% and 4.22%, respectively.
For `COc1cc(N2CCN(C(C)C)CC2)ccc1Nc1nc(Nc2ccc(F)cc2C(N)=O)c2cc[nH]c2n1`, the inhibition in experiment [1] came to 1.15%; in experiment [2] it was 2.78%; in experiment [3] it was 2.03%; in experiment [4] it was 1.77%; in experiment [5] it was 1.31%; in experiment [6] it was 2.4%. Further, the inhibition in experiment [7] turned out to be 3.8%; in experiment [8], 35.2%; in [9], 76.8%; in experiment [10], 62.8%; in experiment [11] it was 82.8%; in experiment [12], 39.9%. The inhibition in experiment [13] was 81.7%; in [14], 6.98%; in experiment [15], 2.33%; in experiment [16], 7.72%; in experiment [17] it was 3.84%; in experiment [18], 7.85%. For the same molecule, the inhibition is 3.24% in experiment [19] and 4.7% in [20].
Consider `CCn1c(-c2nonc2N)nc2cnc(Oc3cccc(NC(=O)c4ccc(N(C)C)cc4)c3)cc21`, for which the inhibition in [1] worked out at 7.72%; in experiment [2], 4.18%; in [3], 3.26%; in [4], 0.67%; in [5], 0.71%; in experiment [6], 1.13%. Besides, the inhibition is -0.18% in experiment [7]; 8.23% in experiment [8]; 9.63% in [9]; 1.16% in [10]; 2.5% in experiment [11]; 0.77% in [12]. Besides, the inhibition was 1.31% in [13]; 3.11% in experiment [14]; 0.12% in experiment [15]; -0.14% in experiment [16]; 3.9% in experiment [17]; 2.5% in [18]. Moreover, the values for the inhibition in experiment [19] and in experiment [20] were 3.54% and 1.51%, respectively.
Consider `Cc1cccc2c1NC(=O)/C2=N\Nc1ccc(S(N)(=O)=O)cc1`, for which the inhibition in experiment [1] was found to be 5.1%; in experiment [2] it was 5.12%; in [3] it was 2.12%; in experiment [4], 1.36%; in experiment [5], 2.09%; in experiment [6], 0.78%. The inhibition in [7] came out at 1.05%; in experiment [8], 11.5%; in experiment [9] it was 11%; in experiment [10], 1.4%; in [11], 0.93%; in [12], 2.06%. Further, the inhibition in experiment [13] was determined as 2.97%; in experiment [14], 6.31%; in [15], 5.84%; in [16], 7.75%; in [17], 3.25%; in experiment [18] it was 3.97%. Besides, the figures for the inhibition in experiment [19] and in [20] were 3.33% and 2.12%, respectively.

For orientation: inhibition means the change of the read-out against control, counted positive when it falls.
